Screen size: about 5,500 compounds; about 2,000 (36%) were called active. Roughly 18% stayed inconclusive and do not appear here. Cut-off read from the data, not from the text of the source: active = normalized growth mostly below about 0.91 (no sharp cut-off); inconclusive = no clear call, values can overlap the other calls; inactive = mostly above about 0.92. This is one part of the list.
Experiment: chemical genetic growth profiling, strain panel (AID 1159580);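 note: tested at 20 µM; growth read once vehicle control cultures reached saturation at 30 °C; 1 = growth at the plate median or of vehicle wells; lower values mean less growth of the strain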
Conditions: growth OD
[1] = S. cerevisiae deletion strains, locus YDL101C, strain DUN1, active compounds read low
[2] = S. cerevisiae deletion strains, locus YHR030C, strain SLT2, active compounds read low

Measured: normalized growth

Cc1cc(-c2onc(C)c2C(=O)Sc2ccccc2)no1
inactive: S. cerevisiae deletion strains, locus YAR019C, strain CDC15, active compounds read low 0.941 | S. cerevisiae deletion strains, locus YBL105C, strain PKC1, active compounds read low 0.963 | S. cerevisiae deletion strains, locus YBR135W, strain CKS1, active compounds read low 0.939 | S. cerevisiae deletion strains, locus YBR136W, strain MEC1, active compounds read low 0.961 | S. cerevisiae deletion strains, locus YBR160W, strain CDC28, active compounds read low 0.954 | S. cerevisiae deletion strains, locus YDL017W, strain CDC7, active compounds read low 0.957 | S. cerevisiae deletion strains, locus YDL028C, strain MPS1, active compounds read low 0.958 | [1] 0.959 | S. cerevisiae deletion strains, locus YDL108W, strain KIN28, active compounds read low 0.962 | S. cerevisiae deletion strains, locus YDL132W, strain cdc53, active compounds read low 0.926 | S. cerevisiae deletion strains, locus YDL214C, strain PRR2, active compounds read low 0.826 | S. cerevisiae deletion strains, locus YDR052C, strain DBF4, active compounds read low 0.971 | S. cerevisiae deletion strains, locus YDR054C, strain cdc34, active compounds read low 0.918 | S. cerevisiae deletion strains, locus YDR226W, strain ADK1, active compounds read low 0.954 | S. cerevisiae deletion strains, locus YDR477W, strain SNF1, active compounds read low 0.811 | S. cerevisiae deletion strains, locus YER123W, strain YCK3, active compounds read low 0.736 | S. cerevisiae deletion strains, locus YER133W, strain GLC7, active compounds read low 0.823 | S. cerevisiae deletion strains, locus YFL009W, strain cdc4, active compounds read low 0.921 | S. cerevisiae deletion strains, locus YFL029C, strain CAK1, active compounds read low 0.921 | S. cerevisiae deletion strains, locus YFR003C, strain YPI1, active compounds read low 0.958 | S. cerevisiae deletion strains, locus YFR019W, strain FAB1, active compounds read low 0.909 | S. cerevisiae deletion strains, locus YFR028C, strain CDC14, active compounds read low 0.96 | S. cerevisiae deletion strains, locus YGR040W, strain KSS1, active compounds read low 0.852 | S. cerevisiae deletion strains, locus YGR052W, strain FMP48, active compounds read low 0.81 | S. cerevisiae deletion strains, locus YGR092W, strain DBF2, active compounds read low 0.705 | S. cerevisiae deletion strains, locus YHR079C, strain IRE1, active compounds read low 0.704 | S. cerevisiae deletion strains, locus YHR082C, strain KSP1, active compounds read low 0.901 | S. cerevisiae deletion strains, locus YHR205W, strain SCH9, active compounds read low 0.657 | S. cerevisiae deletion strains, locus YIL147C, strain SLN1, active compounds read low 0.958 | S. cerevisiae deletion strains, locus YJL095W, strain BCK1, active compounds read low 0.704 | S. cerevisiae deletion strains, locus YJL128C, strain PBS2, active compounds read low 0.888 | S. cerevisiae deletion strains, locus YJL157C, strain FAR1, active compounds read low 0.819 | S. cerevisiae deletion strains, locus YJR016C, strain ILV3, active compounds read low 0.944 | S. cerevisiae deletion strains, locus YJR066W, strain TOR1 (second series), active compounds read low 0.708 | S. cerevisiae deletion strains, locus YJR066W, strain TOR1, active compounds read low 0.892 | S. cerevisiae deletion strains, locus YKL048C, strain ELM1, active compounds read low 0.942 | S. cerevisiae deletion strains, locus YKL067W, strain YNK1, active compounds read low 0.824 | S. cerevisiae deletion strains, locus YKL101W, strain HSL1, active compounds read low 0.881 | S. cerevisiae deletion strains, locus YKL193C, strain SDS22, active compounds read low 0.942 | S. cerevisiae deletion strains, locus YKL203C, strain TOR2, active compounds read low 0.885 | S. cerevisiae deletion strains, locus YLR133W, strain CKI1, active compounds read low 0.867 | S. cerevisiae deletion strains, locus YLR403W, strain SFP1, active compounds read low 0.794 | S. cerevisiae deletion strains, locus YML070W, strain DAK1, active compounds read low 0.829 | S. cerevisiae deletion strains, locus YMR001C, strain CDC5, active compounds read low 0.935 | S. cerevisiae deletion strains, locus YMR205C, strain PFK2 (second series), active compounds read low 0.87 | S. cerevisiae deletion strains, locus YMR277W, strain FCP1, active compounds read low 0.925 | S. cerevisiae deletion strains, locus YNL006W, strain LST8, active compounds read low 0.962 | S. cerevisiae deletion strains, locus YNL020C, strain ARK1, active compounds read low 0.846 | S. cerevisiae deletion strains, locus YNL161W, strain CBK1, active compounds read low 0.947 | S. cerevisiae deletion strains, locus YNL183C, strain NPR1, active compounds read low 0.68 | S. cerevisiae deletion strains, locus YNL207W, strain RIO2, active compounds read low 0.947 | S. cerevisiae deletion strains, locus YNL222W, strain SSU72, active compounds read low 0.943 | S. cerevisiae deletion strains, locus YNL307C, strain MCK1 (second series), active compounds read low 0.802 | S. cerevisiae deletion strains, locus YOL078W, strain AVO1, active compounds read low 0.918 | S. cerevisiae deletion strains, locus YOL136C, strain PFK27, active compounds read low 0.843 | S. cerevisiae deletion strains, locus YOR061W, strain CKA2, active compounds read low 0.859 | S. cerevisiae deletion strains, locus YOR119C, strain RIO1, active compounds read low 0.836 | S. cerevisiae deletion strains, locus YOR231W, strain MKK1, active compounds read low 0.75 | S. cerevisiae deletion strains, locus YOR329C, strain SCD5, active compounds read low 0.95 | S. cerevisiae deletion strains, locus YPL031C, strain PHO85, active compounds read low 0.783 | S. cerevisiae deletion strains, locus YPL153C, strain RAD53, active compounds read low 0.756 | S. cerevisiae deletion strains, locus YPL204W, strain HRR25, active compounds read low 0.805 | S. cerevisiae deletion strains, locus YPL209C, strain IPL1, active compounds read low 0.944 | S. cerevisiae deletion strains, locus YPR025C, strain CCL1, active compounds read low 0.956 | S. cerevisiae deletion strains, locus YPR106W, strain ISR1, active compounds read low 0.973 | S. cerevisiae deletion strains, locus YPR111W, strain DBF20, active compounds read low 0.97 | S. cerevisiae deletion strains, strain NNK1, active compounds read low 0.953 | S. cerevisiae deletion strains, strain TSCII, active compounds read low 0.93
active: [2] 0.743 | S. cerevisiae deletion strains, locus YLR113W, strain HOG1, active compounds read low 0.453 | S. cerevisiae deletion strains, locus YPL256C, strain CLN2, active compounds read low 0.695

CSc1cc(C(F)(F)F)cc(SC)c1SC
inactive: S. cerevisiae deletion strains, locus YAL013W, strain DEP1, active compounds read low 0.993 | S. cerevisiae deletion strains, locus YBR229C, strain ROT2, active compounds read low 0.975 | [1] 0.992 | S. cerevisiae deletion strains, locus YDR150W, strain NUM1, active compounds read low 1.01 | S. cerevisiae deletion strains, locus YEL061C, strain CIN8, active compounds read low 0.987 | S. cerevisiae deletion strains, locus YGR078C, strain PAC10, active compounds read low 0.981 | S. cerevisiae deletion strains, locus YHR087W, strain rtc3, active compounds read low 0.953 | S. cerevisiae deletion strains, locus YJL187C, strain SWE1, active compounds read low 0.986 | S. cerevisiae deletion strains, locus YJR043C, strain POL32, active compounds read low 0.988 | S. cerevisiae deletion strains, locus YJR075W, strain HOC1, active compounds read low 0.945 | S. cerevisiae deletion strains, locus YKL190W, strain CNB1, active compounds read low 0.967 | S. cerevisiae deletion strains, locus YLR058C, strain SHM2 (second series), active compounds read low 0.974 | S. cerevisiae deletion strains, locus YLR085C, strain ARP6, active compounds read low 0.958 | S. cerevisiae deletion strains, locus YML094W, strain GIM5, active compounds read low 1.01 | S. cerevisiae deletion strains, locus YMR219W, strain ESC1, active compounds read low 0.978 | S. cerevisiae deletion strains, locus YMR263W, strain SAP30, active compounds read low 0.997 | S. cerevisiae deletion strains, locus YNL153C, strain GIM3, active compounds read low 1 | S. cerevisiae deletion strains, locus YNL298W, strain CLA4 (second series), active compounds read low 0.975 | S. cerevisiae deletion strains, locus YNL322C, strain KRE1, active compounds read low 0.969 | S. cerevisiae deletion strains, locus YNR030W, strain Alg12, active compounds read low 0.974 | S. cerevisiae deletion strains, locus YPL055C, strain LGE1, active compounds read low 0.866 | S. cerevisiae deletion strains, locus YPL241C, strain CIN2, active compounds read low 0.986 | S. cerevisiae deletion strains, locus YPR135W, strain CTF4, active compounds read low 0.909 | S. cerevisiae strains, strain wild type, active compounds read low 0.925
active: S. cerevisiae deletion strains, locus YDL134C, strain PPH21, active compounds read low 0.909 | [2] 0.678 | S. cerevisiae deletion strains, locus YLR039C, strain RIC1, active compounds read low 0.785 | S. cerevisiae deletion strains, locus YLR262C, strain YPT6, active compounds read low 0.809 | S. cerevisiae deletion strains, locus YMR307W, strain GAS1, active compounds read low 0.373

Source: PubChem BioAssay AID1159580 (chemical genetic matrix, 2015)
